The results in this text go back to PubChem BioAssay.

The source made the active and inactive calls. Unless noted, the rule behind the calls is not given here.

Experiment [1] can be described thus: HepG2 liver cancer cell viability effects, profiling panel, resazurin fluorescence, 24 h, PK04 Diversity Set (AID 1172). Particulars: higher = more signal. For orientation: Resazurin is reduced to fluorescent resorufin, in cell work by metabolically active cells.
Experiment [2] in a line: basal S. cerevisiae growth modulation, no modifier, primary screen, OD600, strain BY4716, 24 h, basal condition (AID 1173). Particulars: OD600, 24 h, higher = more signal, called active from +8 up or from −8 down.
The nature of experiment [3]: MM1S myeloma cell viability, profiling panel, resazurin fluorescence, basal, 24 h, PK04 Diversity Set (AID 1174).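 Note: MM1S multiple myeloma cell line.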 Particulars: higher = more signal, called active from +8 up or from −8 down.
The target of experiment [4] is Dihydroorotate dehydrogenase (quinone), mitochondrial (Plasmodium falciparum (isolate 3D7)) (UniProt Q08210). The experiment is described as follows: PfDHODH enzyme inhibitors, primary screen, biochemical, C-terminal His tag, absorbance 600 nm (AID 1175).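 Note: recombinant parasite enzyme with a five histidine tag at its C terminus.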 Particulars: DCIP absorbance 600 nm, higher = more signal, called active from +8 up or from −8 down.
Dihydroorotate dehydrogenase (quinone), mitochondrial (Plasmodium falciparum (isolate 3D7)), sequence (Q08210 whole entry, looked up): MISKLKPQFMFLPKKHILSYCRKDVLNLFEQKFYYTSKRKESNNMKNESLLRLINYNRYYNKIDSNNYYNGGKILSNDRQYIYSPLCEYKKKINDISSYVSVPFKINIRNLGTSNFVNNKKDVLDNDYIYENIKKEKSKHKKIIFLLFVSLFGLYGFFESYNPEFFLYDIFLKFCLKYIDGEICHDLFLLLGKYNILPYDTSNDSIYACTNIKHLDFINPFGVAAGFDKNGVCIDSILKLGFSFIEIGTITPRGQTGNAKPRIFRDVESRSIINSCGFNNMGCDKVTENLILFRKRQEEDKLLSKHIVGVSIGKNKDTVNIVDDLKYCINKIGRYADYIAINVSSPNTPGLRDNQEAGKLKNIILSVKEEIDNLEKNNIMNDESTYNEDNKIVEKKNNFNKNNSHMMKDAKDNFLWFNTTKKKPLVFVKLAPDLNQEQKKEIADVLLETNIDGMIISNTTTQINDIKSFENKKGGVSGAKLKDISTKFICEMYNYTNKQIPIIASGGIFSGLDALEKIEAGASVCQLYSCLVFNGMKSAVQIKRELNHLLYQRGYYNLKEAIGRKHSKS
The nature of experiment [5]: P. aeruginosa biofilm formation inhibitors, primary screen, strain PAO1, LB-PBS medium, absorbance 600 nm (AID 1176). Particulars: P. aeruginosa PAO1 growth/biofilm, A600, 12 h; higher = more signal.
Experiment [6] in a line: S. cerevisiae RM11-1a growth modifiers, primary screen, strain RM11-1a, OD600, basal, 24 h (AID 1177).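 Note: cultures grown under basal conditions with no added stressor.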 Particulars: OD600, 24 h, higher = more signal, called active from +8 up or from −8 down.
The nature of experiment [7]: E. coli acrAB mutant growth effects, primary screen, E. coli filamentation inducers, strain DRC39, OD650, 24 h (AID 1178).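 Note: growth measured as culture turbidity by optical density at 650 nm.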 Particulars: higher = more signal, called active from +8 up or from −8 down.
Experiment [8] in a line: E. coli acrAB mutant growth effects, primary screen, E. coli filamentation inducers, strain DRC39, OD650, 48 h (AID 1179).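 Note: screen aims at cell division blockers that make cells filament.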 Particulars: E. coli DRC39 delta-acrAB growth, higher = more signal, called active from +8 up or from −8 down.
Experiment [9] is described as follows: RPMI8226 myeloma cell viability, profiling panel, resazurin fluorescence, basal, 24 h, PK04 Diversity Set (AID 1180).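 Note: RPMI8826 multiple myeloma cell line at 5000 cells per well.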 Particulars: higher = more signal.
Experiment [10] has as its target E3 ubiquitin-protein ligase XIAP (Homo sapiens) (UniProt P98170). The experiment in a line: XIAP binders, primary screen, biophysical, small-molecule microarray, fluorescence 635 nm (AID 1181).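 Note: score merges 667 nm emission and signal to noise over triplicate slides.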 Particulars: small-molecule microarray binding, higher = more signal.
Experiment [11] concerns XIP peptide (Xip251-270) binding. The experiment is described as follows: small-molecule binders of XIP peptide, primary screen, biochemical, small-molecule microarray, fluorescence 635/667 nm, 0.1 µg/mL protein (AID 1182). Particulars: fluorescent protein binding, 635 nm, higher = more signal, called active from +8 up or from −8 down.
The subject of the next experiment is XIP peptide (Xip251-270). The experiment is described as follows: small-molecule binders of XIP peptide, primary screen, biochemical, small-molecule microarray, fluorescence 635/667 nm, 0.5 µg/mL protein (AID 1183). Particulars: small-molecule microarray binding, fluorescence 635 nm; higher = more signal.
The nature of experiment [12]: Plasmodium falciparum growth inhibition, primary screen, strain 3D7, DAPI fluorescence, 100 nL (AID 1184).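 Note: parasites grown inside human red blood cells in medium with human serum.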 Particulars: P. falciparum 3D7 growth, 3 d, higher = more signal.
Experiment [13] addresses Homeobox protein Hox-A13 (Mus musculus) (UniProt Q62424). The experiment in a line: inhibitors of HoxA13-DNA binding, primary screen, biochemical, fluorescence polarization, labeled oligonucleotide (AID 1185). Particulars: 15 min, higher = more signal, called active from +8 up or from −8 down.
Experiment [14] can be described thus: inhibitors of hydroxyurea-induced Chk1 phosphorylation, primary screen, imaging, HeLa, phospho-Chk1 antibody, percent positive cells (AID 1186). Particulars: hydroxyurea-induced phospho-Chk1 immunofluorescence imaging, higher = more signal.
A short description of experiment [15]: inhibitors of hydroxyurea-induced Chk1 phosphorylation, primary screen, imaging, HeLa, phospho-Chk1 nuclear intensity (AID 1187). Particulars: hydroxyurea-induced phospho-Chk1 immunofluorescence imaging, higher = more signal.

Homeobox protein Hox-A13 (Mus musculus), sequence (Q62424 whole entry, looked up): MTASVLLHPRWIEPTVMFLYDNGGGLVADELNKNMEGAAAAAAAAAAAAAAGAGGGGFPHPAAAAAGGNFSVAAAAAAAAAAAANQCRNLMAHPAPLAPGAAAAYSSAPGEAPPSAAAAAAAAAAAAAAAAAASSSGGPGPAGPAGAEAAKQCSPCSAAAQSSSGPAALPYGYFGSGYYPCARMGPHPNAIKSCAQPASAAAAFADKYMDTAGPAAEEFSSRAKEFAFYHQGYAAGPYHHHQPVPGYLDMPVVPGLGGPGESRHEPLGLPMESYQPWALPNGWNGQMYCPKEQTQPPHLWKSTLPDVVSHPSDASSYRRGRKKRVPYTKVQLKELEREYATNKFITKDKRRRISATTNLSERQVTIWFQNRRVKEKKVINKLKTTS
E3 ubiquitin-protein ligase XIAP (Homo sapiens), sequence (P98170 whole entry, looked up): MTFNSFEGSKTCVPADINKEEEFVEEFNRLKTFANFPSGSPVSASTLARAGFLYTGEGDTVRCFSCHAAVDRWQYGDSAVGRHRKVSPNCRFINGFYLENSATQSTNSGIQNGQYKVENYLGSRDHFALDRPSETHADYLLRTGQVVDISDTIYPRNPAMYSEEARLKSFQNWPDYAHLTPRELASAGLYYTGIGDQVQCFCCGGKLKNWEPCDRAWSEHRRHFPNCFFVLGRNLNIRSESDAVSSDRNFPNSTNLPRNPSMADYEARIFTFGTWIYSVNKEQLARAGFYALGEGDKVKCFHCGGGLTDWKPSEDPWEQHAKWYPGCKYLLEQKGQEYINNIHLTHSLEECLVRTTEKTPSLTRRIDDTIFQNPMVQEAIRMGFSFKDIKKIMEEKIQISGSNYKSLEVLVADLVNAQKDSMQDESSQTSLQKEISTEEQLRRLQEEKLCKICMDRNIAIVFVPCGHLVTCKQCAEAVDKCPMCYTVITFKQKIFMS

In the case of `COc1cc(NN2C(C(O)c3ccccc3)C=CC3C(=O)N(c4ccccc4)C(=O)C32)cc(OC)c1OC` (stereo not given), the z-score in [1] is -1.04; in [2], 0.887 (inactive); in [3], -0.417 (inactive); in experiment [5] it was -0.0751 (inactive); in [6] it was 0.0729 (inactive); in [7], 0.32 (inactive). The z-score is 0.8 (inactive) in [8]; -0.827 in experiment [9]; -0.634 in experiment [12]; -4.58 (inactive) in [13]; 0.124 (inactive) in experiment [14]; -0.0995 (inactive) in [15]. Moreover, the composite z-score was -1.37 (inactive) in experiment [4], 0.219 in experiment [10], 0.396 (inactive) in experiment [11] and 0.774 in the experiment on XIP peptide (Xip251-270).

Turning to `O=C1C2C=CC(C(O)C3CC=CCC3)N(n3cnnc3)C2C(=O)N1Cc1ccccc1` (stereo not given), the z-score was -0.854 in [1]; 0.0086 (inactive) in experiment [2]; -1.16 (inactive) in experiment [3]; 0.216 (inactive) in experiment [5]; -0.363 (inactive) in experiment [6]; -1.59 (inactive) in experiment [7]. The z-score in experiment [8] was -1.35 (inactive); in experiment [9], -1.45; in [12], 0.017; in experiment [13], -3.36 (inactive); in [14], 0.518 (inactive); in [15], -0.603 (inactive). For the same molecule, the composite z-score in experiment [4] was -0.071 (inactive); in experiment [10], 0.38; in experiment [11], 0.887 (inactive); in the experiment with XIP peptide (Xip251-270), -0.0517.

For the molecule `COCC1C2CC[C@H]3C(OCc4ccc(F)cc4C(F)(F)F)OC[C@]4(C)[C@H]3C2=C(CN4C(=O)OC(C)(C)C)[C@H](C)C1COC` (stereo not given in full), the z-score was -0.422 in experiment [1]; 0.236 (inactive) in [2]; -0.481 (inactive) in experiment [3]; 0.383 (inactive) in [5]; -3.23 (inactive) in [6]; -0.93 (inactive) in experiment [7]. Also, the z-score in experiment [8] is 0.25 (inactive); in experiment [9] it was 0.092; in [12] it was -1.06; in experiment [13], -3 (inactive); in experiment [14], -0.43 (inactive); in experiment [15], -0.0765 (inactive). Also, the composite z-score is -0.908 (inactive) in experiment [4], -0.122 in experiment [10], 1.84 (inactive) in [11] and 0.761 in the experiment with XIP peptide (Xip251-270).

On to `CC(=O)NCCCC[C@@H]1NC(=O)[C@@H]2C[C@H](C(=O)NCc3ccc(F)cc3)[C@H](c3ccc(O)cc3)N2C1=O`, for which the z-score is -0.0579 in [1]; -0.462 (inactive) in [2]; -0.276 (inactive) in experiment [3]; -0.226 (inactive) in experiment [5]; -0.985 (inactive) in experiment [6]; 0.304 (inactive) in [7]. Also, the z-score in [8] is -0.598 (inactive); in experiment [9] it was 0.473; in experiment [12], -0.448; in experiment [13], -1.2 (inactive); in [14], 0.0701 (inactive); in experiment [15], 0.0917 (inactive). For the same molecule, the composite z-score in experiment [4] is -1.13 (inactive); in [10] it was 0.105; in [11], 1.64 (inactive); in the experiment with XIP peptide (Xip251-270) it was 1.01.

Regarding `C=C(CCCC)/C(=C/C[C@@H](OC(=O)c1ccncc1)c1ccc(CO)o1)c1cc(C(=O)OC)ccc1OC`, the z-score in [1] was 0.116; in experiment [2], -0.973 (inactive); in [3], -0.864 (inactive); in experiment [5] it was 0.847 (inactive); in experiment [6] it was -0.513 (inactive); in experiment [7], 1.15 (inactive). Moreover, the z-score was 0.84 (inactive) in [8]; -0.466 in experiment [9]; -0.519 in [12]; -3.68 (inactive) in [13]; -0.762 (inactive) in experiment [14]; -1.65 (inactive) in experiment [15]. For the same molecule, the composite z-score was -5.02 (inactive) in experiment [4], 0.508 in [10], 0.611 (inactive) in [11] and 0.83 in the experiment on XIP peptide (Xip251-270).

Take `C=CCC(OC(C)=O)[C@@H]1[C@@H](N(Cc2ccc(-c3ccccc3)cc2)C(=O)c2ccc(C)cc2)c2cc(OCCCO)ccc2N1C(=O)Cc1ccc(OC)cc1` (stereo not given in full): the z-score in experiment [1] is 0.989; in experiment [2] it was -0.397 (inactive); in experiment [3], 1.02 (inactive); in experiment [5] it was -0.312 (inactive); in experiment [6], -1.65 (inactive); in experiment [7] it was -0.104 (inactive). The z-score in [8] was 0.393 (inactive); in [9], 0.72; in experiment [12] it was -1.18; in [13], -0.664 (inactive); in experiment [14], -0.793 (inactive); in experiment [15] it was -0.677 (inactive). The composite z-score in [4] is -1.17 (inactive); in experiment [10], -0.165; in experiment [11], 0.0129 (inactive); in the experiment on XIP peptide (Xip251-270), 0.703.

Regarding `O=c1cccc(-c2ccc3ccccc3c2)o1`, the z-score was -0.321 in experiment [1]; -16.1 (active) in experiment [2]; 0.2 (inactive) in experiment [3]; -0.281 (inactive) in experiment [5]; -2.6 (inactive) in experiment [6]; 0.632 (inactive) in experiment [7]. The z-score in experiment [8] is 0.159 (inactive); in experiment [9] it was 0.37; in experiment [12] it was 1; in [13], -1 (inactive); in [14], -0.319 (inactive); in [15], -0.587 (inactive). Also, the composite z-score in experiment [4] was -1.14 (inactive); in experiment [10], 0.0754; in [11], -0.644 (inactive); with XIP peptide (Xip251-270) it was -0.688.

`C[C@H]1C2[C@H](Cc3ccccc3)NC(=O)[C@]23C(=O)N[C@H](Cc2ccccc2)C(=O)N[C@H](Cc2ccccc2)C(=O)NC/C=C/CCC/C=C/C3[C@@H]2O[C@]12C` (stereo not given in full): the z-score was -1.6 in experiment [1]; -1.6 (inactive) in [2]; -0.121 (inactive) in [3]; -0.283 (inactive) in experiment [5]; 0.336 (inactive) in experiment [6]; 0.276 (inactive) in experiment [7]. Also, the z-score is -0.934 (inactive) in experiment [8]; -0.403 in experiment [9]; -1.71 in [12]; -5.67 (inactive) in experiment [13]; 0.275 (inactive) in [14]; 0.371 (inactive) in experiment [15]. The composite z-score in experiment [4] was 0.453 (inactive); in experiment [10], -0.0807; in experiment [11] it was 0.353 (inactive); in the experiment on XIP peptide (Xip251-270), 0.518.

Regarding `[N-]=[N+]=NCc1ccccc1C[C@]1(C(=O)N2CCOCC2)N=C(c2ccc(OCCCO)cc2)O[C@H]1c1ccccc1`, the z-score was -0.552 in experiment [1]; -0.34 (inactive) in experiment [2]; -2.29 (inactive) in [3]; -0.537 (inactive) in experiment [5]; 0.328 (inactive) in experiment [6]; 0.685 (inactive) in experiment [7]. The z-score in experiment [8] was 0.694 (inactive); in experiment [9] it was -4.46; in [12], -2.38; in experiment [13], -6.01 (inactive); in experiment [14] it was -0.638 (inactive); in experiment [15], -0.71 (inactive). Besides, the composite z-score in [4] was 1.44 (inactive); in experiment [10], -0.0884; in experiment [11], 0.855 (inactive); with XIP peptide (Xip251-270) it was 0.21.

As for `O[C@@H](Cc1ccccc1)[C@@H](/C=C/c1ccccc1)NCc1ccccc1Br`, the z-score was 0.13 in [1]; -6.87 (inactive) in experiment [2]; 0.119 (inactive) in [3]; -0.107 (inactive) in experiment [5]; -0.955 (inactive) in [6]; 0.429 (inactive) in [7]. The z-score in experiment [8] is -0.21 (inactive); in [9], 0.115; in experiment [12] it was 0.871; in [13], -0.419 (inactive); in experiment [14], -0.28 (inactive); in experiment [15], 0.364 (inactive). Further, the composite z-score is -1.05 (inactive) in [4], -0.214 in experiment [10], -0.265 (inactive) in [11] and 0.727 in the experiment on XIP peptide (Xip251-270).
